These results are taken from PubChem BioAssay.

Experiment [1] concerns Human papillomavirus type 1a protein E7 (residues 44-93). The experiment can be described thus: small molecules binding HPV E7 44-93 – biochemical, small-molecule microarray, residues 44-93, 635 nm fluorescence, primary screen (AID 1108).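 Note: E7 fragment applied at 1 µg/mL in TBST for 1 h at 4 C; score combines spot fluorescence with its signal to noise ratio.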 As to conditions: fluorescence 635 nm, higher = more signal.
Experiment [2] in a line: hepatitis C replication reporter changes, two-sided – Huh7 cells, luciferase reporter, HCV replication inhibitor project, primary screen (AID 1109).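 Note: huh7 hepatoma cells harbouring a luciferase neomycin HCV replicon reporter; luciferase luminescence as measure of HCV replicon replication; test concentration not given here.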 The settings on record: Huh7 HCV replicon luciferase reporter, 48 h; higher = more signal. On the technique in general: A reporter such as luciferase makes a cellular process visible.
The target of experiment [3] is Left-right determination factor 2 (Homo sapiens) (UniProt O00292). The experiment can be described thus: small molecules binding LEFTY2 protein – biochemical, small-molecule microarray, 635 nm fluorescence scan, primary screen (AID 1110). The settings on record: higher = more signal.
Experiment [4] addresses Calmodulin-1 (Homo sapiens) (UniProt P0DP23). The experiment can be described thus: small molecules binding calmodulin-1 with EGTA – biochemical, small-molecule microarray, Cy5-labelled CALM1, profiling panel (AID 1111).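 Note: labelled calmodulin applied in Tris saline Tween buffer holding calcium plus EGTA and DTT.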 As to conditions: Cy5-CALM1 binding fluorescence, higher = more signal.
For experiment [5] the target is unchanged. The experiment is described as follows: small molecules binding Ca-loaded calmodulin-1 – biochemical, small-molecule microarray, Cy5-labelled CALM1, plus calcium, artefact control for SMM control-protein annotation, profiling panel (AID 1112).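 Note: score merges spot fluorescence with signal to noise from triplicate slides.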 The settings on record: Cy5-CALM1 binding fluorescence, higher = more signal.
The nature of experiment [6]: probe aWnt5a binding to arrayed compounds – biochemical, biotinylated probe, 635/667 nm fluorescence, primary screen (AID 1113).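 Note: score merges 667 nm fluorescence intensity with signal-to-noise per printed feature.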 The settings on record: small-molecule microarray, higher = more signal.
A short description of experiment [7]: probe aShh binding to arrayed compounds – biochemical, biotinylated probe, 635/667 nm fluorescence, primary screen (AID 1114).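 Note: probe is biotin-labelled aShh protein from a stem cell growth factor screen; measures binding of labelled protein to compounds printed on the slide; score merges feature fluorescence at 667 nm with signal-to-noise.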 The settings on record: small-molecule microarray, higher = more signal.
Experiment [8] in a line: probe aNog binding to arrayed compounds – biochemical, biotinylated probe, 635/667 nm fluorescence, primary screen (AID 1115).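 Note: probe is biotinylated aNog protein used at 0.15 µg/mL for 1 h at 4 C; z-score combines 667 nm fluorescence of each spot with its signal to noise.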 As to conditions: small-molecule microarray, higher = more signal.
Experiment [9] concerns the target Torsin-1A-interacting protein 1 (Homo sapiens) (UniProt Q5JTV8). The experiment is described as follows: compound microarray binding of lysate hLAP1 – cell lysate, small-molecule microarray, COS7 lysate, 635/667 nm fluorescence, primary screen (AID 1116). As to conditions: 635 nm fluorescence, higher = more signal.
For experiment [10], the target named is Alpha-bungarotoxin (Bungarus multicinctus) (UniProt P60615). The experiment can be described thus: compounds binding labelled alpha-BTX control protein – biochemical, small-molecule microarray, Alexa647 label, 635/667 nm fluorescence, artefact control for SMM control protein annotation, profiling panel (AID 1117). The settings on record: alpha-BTX-A647 binding fluorescence, higher = more signal.
Sequence of Alpha-bungarotoxin (Bungarus multicinctus) (P60615 whole entry, looked up): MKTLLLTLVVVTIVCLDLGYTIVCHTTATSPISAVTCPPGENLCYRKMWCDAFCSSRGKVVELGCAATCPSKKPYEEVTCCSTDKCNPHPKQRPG

Sequence of Torsin-1A-interacting protein 1 (Homo sapiens) (Q5JTV8 whole entry, looked up): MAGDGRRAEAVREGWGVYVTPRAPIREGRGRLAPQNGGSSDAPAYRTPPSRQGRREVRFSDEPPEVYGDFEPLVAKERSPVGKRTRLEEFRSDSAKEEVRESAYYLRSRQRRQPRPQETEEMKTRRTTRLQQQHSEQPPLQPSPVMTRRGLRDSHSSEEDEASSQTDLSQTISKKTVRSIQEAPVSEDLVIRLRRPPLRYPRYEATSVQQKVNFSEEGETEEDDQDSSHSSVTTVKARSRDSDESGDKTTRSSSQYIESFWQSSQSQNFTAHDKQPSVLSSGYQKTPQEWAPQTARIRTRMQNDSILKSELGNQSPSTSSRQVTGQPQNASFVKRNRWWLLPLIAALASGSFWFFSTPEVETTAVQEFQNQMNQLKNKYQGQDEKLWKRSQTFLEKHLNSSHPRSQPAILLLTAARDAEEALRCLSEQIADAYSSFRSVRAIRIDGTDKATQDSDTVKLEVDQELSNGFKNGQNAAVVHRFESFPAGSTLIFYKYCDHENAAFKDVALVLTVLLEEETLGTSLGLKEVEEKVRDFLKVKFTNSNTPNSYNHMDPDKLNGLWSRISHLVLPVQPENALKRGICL
Sequence of Left-right determination factor 2 (Homo sapiens) (O00292 whole entry, looked up): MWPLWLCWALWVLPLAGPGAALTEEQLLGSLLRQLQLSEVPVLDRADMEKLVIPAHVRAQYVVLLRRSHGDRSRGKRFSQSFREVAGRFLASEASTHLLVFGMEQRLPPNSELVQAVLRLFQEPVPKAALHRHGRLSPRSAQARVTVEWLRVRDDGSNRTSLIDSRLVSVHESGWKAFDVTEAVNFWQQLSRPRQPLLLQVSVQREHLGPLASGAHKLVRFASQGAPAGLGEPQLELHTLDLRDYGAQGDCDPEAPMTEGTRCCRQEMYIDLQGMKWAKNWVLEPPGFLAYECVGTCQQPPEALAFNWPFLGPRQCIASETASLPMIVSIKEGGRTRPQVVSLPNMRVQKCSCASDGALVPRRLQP

With `CCOC(=O)NN=C1C[C@@H](O)[C@@H](O)[C@@H]2[C@@H]3C(=O)N(c4cccc(Oc5ccccc5)c4)C(=O)[C@@H]3CC[C@@H]12`, the composite z-score in [1] is -0.269; in experiment [3], 0.144; in experiment [4], -0.0069; in experiment [5], -0.434; in [6], -0.0165; in experiment [7] it was -0.32. In addition, the results for the composite z-score in [8], in [9] and in experiment [10] were -0.444, -0.127 and 1.32, respectively. The compound also gave a z-score in experiment [2] of -0.912.
For the compound `O=C1[C@H]2[C@H]3[C@H](O)[C@H](O)CC(=NO[C@@H]4O[C@H](CO)[C@@H](O)[C@H](O)[C@H]4O)[C@H]3CC[C@H]2C(=O)N1c1cccc(Oc2ccccc2)c1`, the composite z-score is 0.583 in experiment [1]; 0.723 in experiment [3]; -0.0761 in experiment [4]; -0.474 in [5]; -0.168 in experiment [6]; -0.349 in experiment [7]. For the same compound, the composite z-score in [8] is -0.129; in experiment [9], 0.675; in [10] it was -0.0791. Moreover, the z-score in [2] was -0.243.
Turning to `C[C@H]1CC[C@H]2C(=O)O[C@H](COc3ccc(C(C)(C)C)cc3)CN2[C@@H]1c1ccc(Br)cc1`, the composite z-score was 0.179 in [1]; -0.281 in [3]; 1 in experiment [4]; 0.101 in experiment [5]; -0.139 in [6]; -0.0548 in [7]. In addition, the composite z-score is 0.0051 in [8], 0.303 in experiment [9] and 1.15 in experiment [10]. Also, the z-score in [2] is -0.145.
Turning to `COc1ccc(COC(=O)NN=C2C[C@@H](O)[C@@H](O)[C@@H]3[C@@H]4C(=O)N(Cc5ccccc5)C(=O)[C@@H]4CC[C@H]23)cc1`, the composite z-score in experiment [1] was 1.36; in experiment [3] it was -0.475; in experiment [4], 0.0114; in [5], -0.435; in experiment [6] it was -0.0758; in experiment [7], -0.206. For the same compound, the composite z-score in experiment [8] stood at 0.194; in experiment [9] it was 0.589; in experiment [10] it was 0.469. The z-score in [2] is -0.632.
Take `COc1cccc([C@H]2Oc3ccc(OC)cc3C(=NOC(C)CN3CCCCc4nc(C)c(C)cc43)[C@@H]2O)c1` (stereo not given in full): the composite z-score in experiment [1] is -0.168; in experiment [3], 0.321; in experiment [4] it was 0.147; in experiment [5] it was -0.861; in experiment [6], -0.148; in experiment [7], 0.151. In addition, the composite z-score in experiment [8] was -0.219; in experiment [9], 0.29; in experiment [10], 0.385. Besides, the z-score in experiment [2] was -2.48.
Take `COc1ccc(COC(=O)NN=C2C[C@@H](O)[C@@H](O)[C@@H]3[C@@H]4C(=O)N(c5cccc(Oc6ccccc6)c5)C(=O)[C@@H]4CC[C@@H]23)cc1`: the composite z-score in experiment [1] is -0.203; in [3], -0.0421; in experiment [4], -0.338; in experiment [5] it was 0.0996; in experiment [6], -0.0165; in [7], -0.117. Besides, the composite z-score in [8] is -0.0641; in [9], 0.326; in [10] it was 0.487. For the same compound, the z-score in experiment [2] is -1.98.
On to `CON=C(C)CCC(=O)OC[C@H]1O[C@H](c2ccccc2)C=C[C@@H]1Oc1ccc(OC)cc1`, for which the composite z-score in experiment [1] was -0.65; in [3], 0.353; in experiment [4], -0.515; in experiment [5] it was -0.724; in experiment [6] it was 0.0257; in experiment [7], -0.0769. Besides, the results for the composite z-score in experiment [8], in experiment [9] and in [10] were -0.148, 0.474 and -0.0686, respectively. In experiment [2], the z-score came to 0.275.
For the compound `CO[C@@H]1COC(=O)[C@H](CCSC)NC(=O)CC=C[C@@H](C)COC(=O)CCC[C@H]1C`, the composite z-score in experiment [1] is -1.18; in experiment [3], 1.65; in experiment [4] it was -1.94; in [5], -2.51; in [6], -0.175; in experiment [7] it was -0.214. The composite z-score in experiment [8] was -0.472; in experiment [9], 0.813; in experiment [10], -0.354. This compound displayed a z-score in experiment [2] of -0.346.
With `O=C1C=C[C@@H](O)[C@@H]2[C@@H]3C(=O)N(c4ccc(F)cc4F)C(=O)[C@@H]3CC[C@@H]12`, the composite z-score in experiment [1] was 0.229; in [3], 0.237; in [4], 0.269; in experiment [5], -0.282; in [6], -0.0405; in [7], -0.153. The figures for the composite z-score in [8], in [9] and in experiment [10] were -0.252, 0.804 and 0.0764, respectively. Also, the z-score in [2] was -0.578.
Regarding `COC(=O)CC=C[C@@H](C)[C@@H]1C=C[C@H](O)[C@@H](CO)O1`, the composite z-score in experiment [1] is 0.0429; in experiment [3] it was 0.43; in [4] it was 0.367; in experiment [5], -0.818; in experiment [6], -0.154; in experiment [7], 0.647. Also, the composite z-score was -0.546 in experiment [8], 0.297 in [9] and -0.139 in experiment [10]. The compound further showed a z-score in [2] of -0.0733.
With `CCN1C(=O)[C@H]2[C@H]3[C@H](O)[C@H](O)CC(=NO[C@@H](C)c4cn([C@H](CO)Cc5ccccc5)nn4)[C@@H]3CC[C@H]2C1=O`, the composite z-score in [1] is 0.696; in [3], 0.636; in [4], 0.711; in [5] it was -0.209; in experiment [6], -0.0403; in experiment [7], -0.206. Further, the values for the composite z-score in [8], in experiment [9] and in experiment [10] were 0.111, -0.117 and 0.889, respectively. This compound returned a z-score in experiment [2] of -0.262.
As for `COC(=O)CC=C[C@@H](C)[C@@H](C=NO[C@H](C)c1cn([C@H](CO)Cc2ccccc2)nn1)OC`, the composite z-score in [1] is 0.319; in experiment [3], 1.1; in experiment [4], -1.03; in experiment [5], -1.24; in experiment [6], -0.0179; in experiment [7], -0.138. Moreover, the composite z-score was -0.191 in experiment [8], 0.427 in experiment [9] and 0.608 in [10]. In addition, the z-score in [2] is -1.3.
